# Bioassay records from PubChem BioAssay.
# Platelet DG rel = platelet dense granule release activity; human platelet-rich plasma, SFLLRN dense granule ATP release, luminescence; inhibition, %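 (compounds screened at 7.5 µM in platelet-rich plasma)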; 0.22% of 300,000 active; AID 1663;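 active means mean replicate score, as percent of positive control, at or above 50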
# SENP6 inh = blocks the human protease SENP6; Q9GZR1; Recombinant SENP6 catalytic domain, aminoluciferin luminescence; inhibition, % at 10 µM; 1.8% of 330,000 active;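 active means inhibition above about 50% at the single tested dose, limit read from the data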;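 further: plate controls were DMSO wells with enzyme for no effect and DMSO wells lacking enzyme for full effect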
# SENP8 block-1 = SENP8 (human) protease inhibition; Q96LD8; recombinant SENP8, Nedd8 substrate fluorescence; inhibition, % at 20 µM; 0.64% of 360,000 active; AID 602440; in the data active means inhibition mostly above about 40%, no sharp cut-off; inactive means mostly below about 27%
# Target sequence (Q96LD8 whole entry, looked up): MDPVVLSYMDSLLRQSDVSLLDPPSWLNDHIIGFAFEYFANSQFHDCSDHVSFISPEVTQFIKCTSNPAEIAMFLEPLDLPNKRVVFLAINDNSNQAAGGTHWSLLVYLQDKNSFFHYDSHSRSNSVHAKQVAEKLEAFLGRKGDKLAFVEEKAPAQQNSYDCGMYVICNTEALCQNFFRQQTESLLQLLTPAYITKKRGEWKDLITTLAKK
# SENP7 inh = inhibitors of human SENP7 protease. inhibition, % at 5 µM. Q9BQF6. recombinant SENP7, Z-RLRGG-aminoluciferin luminescence, 40 min. 1.5% of 330,000 active;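 active means inhibition above about 50% at the single test dose, limit read from the data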;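 further: plate controls were DMSO with enzyme for no effect and no enzyme buffer wells for full effect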
# HSP90 refold inh = HSP90 refolding inhibition in rabbit reticulocyte lysate | luciferase refolding luminescence, 3 h | inhibition, % at 5.6 µM | 0.91% of 290,000 active;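 active means inhibition above the screen-wide mean plus 3 SD, computed separately per campaign, cut at about 16% in these data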;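 further: 0% = DMSO wells and 100% = 60 µM geldanamycin wells; inhibitors lower the luminescence because luciferase stays unfolded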
# SENP8 block-2 = blocks the human protease SENP8; Q96LD8; purified SENP8, Z-RLRGG-aminoluciferin cleavage, luminescence; inhibition, % at 10 µM; 1.2% of 330,000 active; AID 2540; in the data active means inhibition above about 50%
# SENP8 conf = confirmation of human SENP8 protease inhibitors; shares compounds with SENP7 inh; Recombinant SENP8, Z-RLRGG-aminoluciferin luminescence, 60 min; inhibition, % at 12.5 µM; 40% of 6,200 active; AID 488912;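 active means mean inhibition across replicates above about 50%, limit read from the data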
# SENP6 confirm = human SENP6 inhibition, confirmed. shares compounds with SENP7 inh. recombinant SENP6, Z-RLRGG-aminoluciferin luminescence. inhibition, % at 12.5 µM. 58% of 6,200 active. AID 488915
# SENP7 conf = confirmation of human SENP7 protease inhibitors; recombinant SENP7, Z-RLRGG-aminoluciferin luminescence, 40 min; inhibition, % at 12.5 µM; shares compounds with SENP7 inh; 69% of 6,200 active
# Casp3 SENP sel = inhibits human caspase-3 in SENP selectivity test; shares compounds with SENP7 inh; purified caspase-3, Z-DEVD-aminoluciferin luminescence, 60 min; inhibition, % at 12.5 µM; 60% of 6,200 active;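 active means mean inhibition above about 50%, limit read from the data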;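 further: plate controls were enzyme with DMSO for no effect and wells without caspase-3 for full effect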
# Target sequence (P42574 28-227 limits assumed): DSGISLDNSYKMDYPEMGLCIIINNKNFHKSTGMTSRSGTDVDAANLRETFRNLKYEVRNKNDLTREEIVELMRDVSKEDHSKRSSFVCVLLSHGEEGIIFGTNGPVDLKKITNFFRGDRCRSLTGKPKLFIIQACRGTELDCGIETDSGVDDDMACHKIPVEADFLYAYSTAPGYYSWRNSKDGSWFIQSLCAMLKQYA
# SENP luc ctr = luminescence interference (SENP counter-screen). shares compounds with SENP7 inh. Pre-incubated SENP8/Z-RLRGG-aminoluciferin, luciferase luminescence interference. inhibition, % at 12.5 µM. 39% of 6,200 active. AID 488919;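 active means mean inhibition above about 50% when retested at one dose, limit read from the data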;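 further: plate controls were DMSO wells with completed reaction for no effect and substrate without enzyme for full effect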
# * hit, by the source's call; i = inactive; / = not tested or not shown. Shown are actives, neighbours in structure and some others; about 2.8% of the full set was active somewhere.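 How the source made its calls, unless noted: active means mean inhibition above about 50% in the one-dose retest (limit read from the data); inactive means the rest.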
SMILES,Platelet DG rel,SENP6 inh,SENP8 block-1,SENP7 inh,HSP90 refold inh,SENP8 block-2,SENP8 conf,SENP6 confirm,SENP7 conf,Casp3 SENP sel,SENP luc ctr
Clc1cc(Cl)c(OCc2nc(-c3ccccn3)no2)cc1Cl,3.2,60.7*,5.6,81.1*,-4.7,80.8*,14.6,49.9,96.1*,51.9*,7.5
CC(=O)c1cc2ccc(O)cc2oc1=O,1.4,13.6,-422.3,18.4,4.3,4.2,/,/,/,/,/
N/C(=N\OC(=O)c1ccco1)c1ccccc1,3.0,88.2*,5.9,80.6*,2.0,81.9*,74.3*,75.2*,95.1*,90.1*,75.5*
COc1cc(OC)cc(C(=O)Nc2ccc(NC(=O)c3ccco3)c(C)c2)c1,17.1,97.9*,2.6,96.0*,-0.2,93.6*,4.5,95.3*,100.8*,95.9*,85.9*
CCN(CC(=O)Nc1ccccc1C(F)(F)F)C(=O)CSCc1ccc(C)cc1,2.2,-16.4,14.3,-4.6,/,-3.0,/,/,/,/,/
Cc1ccc(NC(=O)c2ccco2)cc1C,15.5,67.2*,20.7,65.2*,-2.9,32.3,50.1*,48.3,79.8*,72.6*,52.0*
N/C(=N\OC(=O)c1ccc(Cl)cc1Cl)c1ccccn1,55.9*,98.6*,15.0,99.2*,91.2*,96.2*,97.4*,98.5*,102.0*,97.6*,94.8*
O=C(N/N=C/c1ccc2c(c1)OCO2)c1cccs1,6.6,75.8*,-148.1,88.6*,3.8,83.7*,91.5*,92.6*,99.8*,94.5*,89.9*
COc1ccc(C(=O)NCCCN=C2NS(=O)(=O)c3ccccc32)cc1,2.3,4.6,9.2,-3.7,-2.3,1.2,/,/,/,/,/
COc1ccc(NC(=O)CCCN2C(=O)CN(C)C2=O)cc1Cl,/,10.8,0.9,-2.0,/,9.6,/,/,/,/,/
CC1(c2nnc(-c3cccc(Cl)c3)o2)CC(c2ccccc2Br)=NO1 (stereo not given),3.3,1.4,11.7,3.9,0.9,1.0,/,/,/,/,/
COc1ccccc1C(=O)N1CCc2ccccc21,13.2,-1.4,8.0,-3.6,-2.8,3.5,/,/,/,/,/
CCC(=O)Nc1ccc(OCc2nc3ccccc3s2)cc1,-0.6,44.6,-34.2,74.9*,0.0,75.5*,13.4,80.5*,96.1*,75.0*,15.2
Cc1ccc(C(=O)CSc2ccccn2)cc1,6.7,69.2*,14.6,51.4*,0.9,50.9*,4.7,34.6,-11.2,75.7*,68.4*
Cc1cc(C(=O)COC(=O)c2ccccc2O)c(C)n1CC1CCCO1 (stereo not given),/,97.0*,-20.8,96.9*,/,94.6*,97.7*,98.6*,101.6*,87.9*,56.4*
O=C(NCC1CCCO1)c1coc2nc3ccccc3nc12 (stereo not given),-23.8,6.8,-494.7,8.3,0.7,9.8,/,/,/,/,/
O=C(CSCc1cccc(Br)c1)N=Nc1c(O)[nH]c2ccccc12,-3.3,8.2,14.1,6.4,1.0,0.0,/,/,/,/,/
O=c1oc(-c2ccco2)nc2ccccc12,1.2,-29.0,-16.5,-10.7,-2.3,-11.3,/,/,/,/,/
O=C(O)c1ccccc1N=Nc1c(O)[nH]c2ccc([N+](=O)[O-])cc12,1.4,99.3*,29.0,93.5*,-0.8,94.9*,97.5*,98.0*,101.1*,94.0*,36.6
COc1cccc(C(=O)Nc2ccc3c(c2)OCO3)c1OC,-1.1,55.1*,15.6,37.1,2.0,33.3,26.9,24.7,73.0*,73.0*,54.1*
Cc1cccc(-c2noc(-c3cc4ccccc4oc3=O)n2)c1,4.6,11.5,-488.0,81.5*,-8.6,0.2,19.7,21.2,21.0,37.9,2.7
COc1cccc(NC(=O)Nc2ccccc2SC)c1,4.6,33.1,12.4,47.4,0.4,51.3*,78.3*,71.7*,91.0*,70.9*,71.8*
N#Cc1c(N)n(C2OC(CO)C(O)C2O)c2ncnc(N)c12 (stereo not given),/,/,9.1,/,/,/,/,/,/,/,/
